Screening results deposited in PubChem by National Center for Advancing Translational Sciences (NCATS).
Akt phos inh – blocks phosphorylation of Akt | Neuro2A IGF-stimulated pAkt S473 HTRF, 20 min; hits give low values | activity change, % for hits at 50 µM | 0.32% of 360,000 active | AID 651550; in the data active = activity change below about -80%; inconclusive = mostly about -51% to -80%; also: % is scaled to controls: 0 for no effect and ±100 for the full control effect
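Neuro2A cells in DMEM with 0.5% FBS, overnight at 37 deg C, given compound at single 50 µM final, then IGF (6 nM final) for 20 min at 37 deg C. Lysed; phospho-Akt Ser473 by HTRF after 24 h, 665/615 ratio.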
TSHR antagonist – blocks TSH signaling through the human TSH receptor | activity change, negative = inhibition, % at 11.5 µM | TSHR-expressing cells, TSH-stimulated cAMP HTRF, 2 h; hits give low values | 0.2% of 330,000 active | P16473;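 active = activity change below a set negative limit, meaning inhibition stronger than a set level, cut at about -70% in these data; inconclusive = activity change between two set negative limits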; also: % is scaled to controls: 0 for no effect and ±100 for the full control effect
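Cell-based HTRF cAMP assay; TSHR cells + compound, TSH EC80 (4nM final), 2 h, 37 deg C. Lysis with anti-cAMP cryptate and cAMP-d2, 30 min RT, read 665/620 nm.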
RXFP1 agonist – activates the human relaxin receptor RXFP1 | HEK293T-RXFP1 cAMP TR-FRET, 30 min; response scale: percent of porcine relaxin response, buffer zero | Q9HBX9 | 0.3% of 370,000 active | AID 2676 | Potency, µM (top dose mostly 57.5 µM), without a hit: top-dose activation, actives largely listed as activators; active = well fitted activation curve with a large enough effect; inconclusive = small, poorly fitted or top-dose-only effect; also: potency is read from the fitted curve at half-maximal effect; % is scaled to controls: 0 for no effect and ±100 for the full control effect; nearly all actives have a fitted effect of over 60% in size
Target sequence (Q9HBX9 whole entry, looked up): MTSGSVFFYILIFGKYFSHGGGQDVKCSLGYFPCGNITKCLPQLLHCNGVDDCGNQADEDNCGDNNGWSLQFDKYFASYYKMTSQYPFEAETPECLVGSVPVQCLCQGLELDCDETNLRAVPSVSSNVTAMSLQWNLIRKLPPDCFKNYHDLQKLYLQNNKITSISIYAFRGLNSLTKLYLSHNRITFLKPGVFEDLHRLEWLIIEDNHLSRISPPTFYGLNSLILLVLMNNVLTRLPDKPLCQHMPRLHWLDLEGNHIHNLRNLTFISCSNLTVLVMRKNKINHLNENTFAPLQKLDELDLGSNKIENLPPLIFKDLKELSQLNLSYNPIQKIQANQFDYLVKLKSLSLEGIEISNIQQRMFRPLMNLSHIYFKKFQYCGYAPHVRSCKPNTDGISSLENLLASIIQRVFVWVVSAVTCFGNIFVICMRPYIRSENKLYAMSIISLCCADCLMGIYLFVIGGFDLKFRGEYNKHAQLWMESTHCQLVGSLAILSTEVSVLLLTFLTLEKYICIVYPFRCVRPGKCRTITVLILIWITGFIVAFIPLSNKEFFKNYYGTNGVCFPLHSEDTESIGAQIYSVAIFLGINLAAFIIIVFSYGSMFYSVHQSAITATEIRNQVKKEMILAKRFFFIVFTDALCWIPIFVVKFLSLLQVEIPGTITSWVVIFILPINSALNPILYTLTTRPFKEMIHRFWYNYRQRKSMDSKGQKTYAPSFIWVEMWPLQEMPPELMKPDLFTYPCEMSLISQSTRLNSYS
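HEK293 cells stably expressing RXFP1, treated 30 min at 37C with compounds plus PDE4 inhibitor Ro 20174; cAMP measured by HTRF TR-FRET. Normalized to buffer and 29 nM porcine relaxin; EC50 by Hill fit.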
gsp agonist – gsp mutant agonism; 0.13% of 340,000 active; gsp mutant cells, cAMP HTRF, 30 min; Potency, µM (series often up to 76.9 µM), for the others: at the top dose activation (cAMP increase), usual class: activators; active = well fitted activation curve with a large enough effect; inconclusive = small, poorly fitted or top-dose-only effect, or another doubt; inactive = no such curve, though single readings can be large or run the other way; cell line not stated here;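 also: phosphodiesterase inhibitor Ro 20-1724 added with compounds to block cAMP breakdown; potency is read from the fitted curve at half-maximal effect; nearly all actives have a fitted effect of over 60% in size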
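Cells stably selected in G418 were plated at 2000/well, grown 16-24 hr, then given compounds in DMSO with the PDE inhibitor […] (300 uM solution added) for 30 min at 37C; cAMP was read by HTRF.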
gsp antagonist – gsp mutant antagonism; gsp-mutant cells, cAMP HTRF, 30 min; Potency, µM (top dose mostly 76.9 µM), without a hit: at the top dose activity change, negative = inhibition, most hits filed as inhibitors; 0.4% of 340,000 active; AID 624288; calls by dose curve; cell line not stated here;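 also: intracellular cAMP measured with PDE inhibitor Ro 20-1724 present during compound exposure; potency is read from the fitted curve at half-maximal effect; % is scaled to controls: 0 for no effect and ±100 for the full control effect; nearly all actives have a fitted effect of over 65% in size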
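Cells in G418 medium, seeded 16-24 h, 37C; buffer exchange to DPBS + 1 mM CaCl2, 0.5 mM MgCl2, 0.05% BSA; cpds in DMSO + […] (300 uM stock), 30 min 37C; HTRF cAMP detection.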
RXFP1 antag – antagonists of human relaxin receptor RXFP1; Q9HBX9; HEK293-RXFP1, relaxin-stimulated cAMP HTRF, 30 min; hits give low values; activity change, negative = inhibition, % at 57.5 µM; 0.59% of 350,000 active; AID 1259400;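 active = activity change of -60% or lower, but not beyond a set lower limit; inconclusive = change between -60% and -40%, or beyond the set limit; inactive = change above -40%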; also: % is scaled to controls: 0 for no effect and ±100 for the full control effect
* = called active by the depositor; i = inactive; ? = inconclusive; / = not tested or not shown; [ ] = another dose, or the depositor's remark. An excerpt weighted towards active compounds, which were near 1.3% of everything screened.

SMILES	Akt phos inh	TSHR antagonist	RXFP1 agonist	gsp agonist	gsp antagonist	RXFP1 antag
Cc1ccc(-c2ccc3nnc(SCC(=O)NCC4CCCO4)n3n2)cc1 (stereo unspecified)	i	26	25µM*	9%	0%	11
Cc1cccc(CN2[C@H](CO)C=CS2(=O)=O)c1	i	/	/	/	/	/
COc1ccccc1NCCC(=O)OCC(=O)NCc1ccco1	-106%*	-3	1%	-3%	-2%	2
COc1ccc2c(c1)c(CC(=O)Nc1ccc(C(C)=O)cc1)c(C)n2C(=O)c1ccc(Cl)cc1	i	-2	5%	0%	-17%	3
Cn1c(SCC(=O)Nc2ccc(NC(=O)c3cccc(F)c3)cc2)nnc1-c1ccncc1	i	-2	3%	14%[15.4 µM]	8%	-12
CCN(CC)C(=O)C1CCN(S(=O)(=O)c2ccc3c(c2)CCCN3C(=O)C2CCC2)CC1	i	-5	-2%	7%	-19%	-79*
Nc1nc(=O)n([C@@H]2O[C@H](CO)[C@@H](O)[C@@H]2F)cc1I	/	/	/	/	/	3
CN(C)CCCN(C(=O)c1ccc2c(c1)CCCC2)c1nc2ccc(Cl)cc2s1	i	1	1%	24%	14%	-77*
CC(C)(C)c1ccc(-c2nc(SCC(=O)Nc3ccc(Cl)cc3)[nH]c(=O)c2C#N)cc1	/	/	0%	/	/	-12
O=C(CSc1ccc2nnc(-c3ccncc3)n2n1)NCc1ccco1	i	15	18%	18µM*	10%	/
CC(C)=CCOc1ccc(/C=C/C(=O)c2ccc(OCC=C(C)C)cc2OCC(=O)O)cc1	/	/	/	/	/	-102*
O=C(Nc1cccc(C(F)(F)F)c1)c1ccc2nc(-c3ccco3)c(-c3ccco3)nc2c1	i	-16	-3%	-29%	-9%	-97*
CCOc1ccccc1OCC(=O)OCC(=O)c1c(N)n(CC(C)C)c(=O)n(C)c1=O	i	-14	3%	-2%	35µM*	-16
Cc1cc(C)cc(N(C(=O)c2csnn2)C(C(=O)NC2CCCCC2)c2ccncc2)c1 (stereo unspecified)	i	/	-1%	6%[15.4 µM]	-16%	-15
O=[N+]([O-])c1cccc(CSc2nnc3ccccn23)c1	i	12	25µM*	26%[15.4 µM]	/	3
Cc1ccc(NC(=O)c2nc(S(=O)(=O)Cc3ccccc3C)ncc2Cl)cc1C	i	?	0%	-1%[15.4 µM]	-9%	-74*
COc1ccccc1CNC(=O)CCc1c(C)c2cc3c(C)coc3cc2oc1=O	/	/	-1%	/	/	2
COc1ccc(/C=N\NC(=O)c2cc(O)c(O)c(O)c2)cc1COc1ccc(C(=O)OCC(C)C)cc1	i	-1	-4%	9%	-21%	-5
COc1ccc2c(c1)c1nc3n(c(=O)c1n2CC(=O)Nc1cc(C)[nH]n1)CCS3	/	5	22%	/	/	/
COc1cccc(CNC(=O)CCCC(=O)NC(C)CCc2ccccc2)c1 (stereo unspecified)	i	-130*	-1%	-41%	-2%	-3
Cc1ccc(N2CC(NC(=O)Cc3cccs3)CC2=O)cc1C (stereo unspecified)	/	/	4%	/	/	1
O=C(O)c1cc2nc(-c3ccc(F)cc3)cc(C(F)(F)F)n2n1	i	/	0%	8%	-16%	-15
Cc1c(C(=O)NCc2ccc3c(c2)OCO3)oc2ccc(S(=O)(=O)N3CCCCCC3)cc12	-112%*	/	0%	0%	-14%	4
O=C(Nc1cccc(F)c1)c1ccc2c(c1)OCO2	i	-1	2%	0%	-10%	-7
COCCN=c1scc(-c2ccco2)n1/N=C/c1ccc(O)c(O)c1O	i	-7	-2%	-17%[15.4 µM]	?	-104*
SMILES	Akt phos inh	TSHR antagonist	RXFP1 agonist	gsp agonist	gsp antagonist	RXFP1 antag
CC(c1ccccc1)C1CC(=O)N(c2ccc(C(=O)O)cc2)C1=O (stereo unspecified)	-81%*	4	0%	-6%	-5%	-13
CN(Cc1ccccc1)C(=O)COC(=O)C1CCN(S(=O)(=O)c2ccc(Cl)c(C(F)(F)F)c2)CC1	i	1	0%	5%[15.4 µM]	-4%	-96*
CC(=O)c1ccc2c(c1)N(C)c1ccccc1S2	i	15	0%	25%	5%	-5
CCn1c(CN2CCCCC2)nc2cc(NC(=O)COc3cc(C)ccc3C(C)C)ccc21	/	/	0%	/	/	-4
Cc1cccc(N2CCN(C(=O)c3cc4ccc5cccnc5c4[nH]3)CC2C)c1 (stereo unspecified)	/	/	-3%	/	/	-61*
Cc1nnc(NC(=O)C2CCN(S(=O)(=O)c3cc([N+](=O)[O-])ccc3Cl)CC2)o1	i	13	-2%	-29%	35µM*	-2
S=C(N/N=C/c1cccs1)NC1CC2CCC1C2 (stereo unspecified)	i	-6	0%	-4%[15.4 µM]	6%	-67*
Cc1cc(NC(=O)CSc2nc3ccsc3c(=O)n2CCCC(=O)NCCc2ccccc2)no1	i	-9	3%	-9%[15.4 µM]	10%	-79*
COc1ccc2[nH]c(=O)c(CN(Cc3ccco3)C(c3nnnn3Cc3ccccc3)C(C)C)cc2c1 (stereo unspecified)	-105%*	6	8%	1%	-36%	-1
COc1ccc(C2C(C(=O)c3cccs3)=C(O)C(=O)N2c2nnc(C)s2)cc1OC (stereo unspecified)	i	17	5%	4%	-4%	29
O=C(NCCS(=O)(=O)N1CCN(c2ccccc2)CC1)C1CCCC1	i	4	0%	-11%[15.4 µM]	7%	-10
CCCCCC1CCC(c2n[nH]c(=S)n2C)CC1 (stereo unspecified)	i	24	-3%	-6%[15.4 µM]	-14%	-64*
OC1(c2ccccc2)CC(c2ccccc2)c2ccccc2O1 (stereo unspecified)	i	/	/	-4%	?	-77*
CCCc1nc(SCC(=O)N2CCC(Cc3ccccc3)CC2)c2c(=O)n(C)c(=O)n(C)c2n1	i	0	2%	?	25µM*	3
Cc1cccc(CNS(=O)(=O)c2csc(C(N)=O)c2)c1	/	-70*	1%	9%	7%	-14
CN(C)[C@@H]1C(=O)C(C(=O)NCN2CCCC2)=C(O)[C@@]2(O)C(=O)C3=C(O)c4c(O)cccc4[C@@](C)(O)C3C[C@@H]12 (stereo partly specified)	/	/	/	/	/	12
O=C(CSc1nc2c([nH]c3ccccc32)c(=O)n1-c1ccccc1)c1ccccc1	/	/	-2%	/	/	-109*
Cc1ccc(C(=O)NCCN(C)C)cc1C	-107%*	8	3%	1%	-2%	5
COC(=O)C1=C(C)N(c2cccc(C(C)=O)c2)C(=O)C1	i	/	0%	-24%	-3%	-2
